# From PubChem
# JMJD2A Tudor inh: JMJD2A Tudor domain (human) inhibition; O75164; AlphaScreen JMJD2A-Tudor / H3K4me3 peptide binding; Potency, µM (series often up to 114 µM), for the others: at the top dose activity change, negative = inhibition, actives largely listed as inhibitors; 390,000 tested, 4.4% active; AID 504339; note: potency is the fitted concentration of half-maximal effect; % is set by controls: 0 for no effect and ±100 for the full control effect; nearly all actives have a fitted effect of over 50% in size
# HP1b chromo inh: HP1-beta chromodomain-methylated histone interaction inhibition; P83916; AlphaScreen HP1-beta / biotin-H3K9me3 peptide binding; Potency, µM (top dose mostly 114 µM), inactives show at the highest dose activity change, negative = inhibition, usual class: inhibitors; 390,000 tested, 0.56% active; note: potency is the fitted concentration of half-maximal effect; nearly all actives have a fitted effect of over 70% in size
#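 AlphaScreen: HP1-beta (50 nM) preformed 30 min with biotin-H3(1-18)K9me3 peptide (50 nM) in PBS pH 7.4, 0.01% Tween-20. Compound added for 30 min at RT, then streptavidin donor/nickel chelate acceptor beads (10 ug/mL) for 30 min.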
# PI5P4K alpha inh: inhibitors of human PI5P4K alpha | P48426 | PI5P4Kalpha enzyme, ADP-Glo luminescence, 60 min; hits give low values | max response, % | 330,000 tested, 1.2% active | AID 652105; active = max response of -50% or lower; inconclusive = between -30% and -50%; inactive = -30% or higher; note: value at the top dose of about 77 µM; % is set by controls: 0 for no effect and ±100 for the full control effect
#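 ADP-Glo luminescence end-point read after a 60 min room-temperature kinase reaction of PI5P4Kalpha plus substrate, initiated with ATP at 5 microM final. Buffer: 0.038 M HEPES pH 7.4, EGTA, 0.1% CHAPS, 5% DMSO.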
# G9a block: blocks human histone lysine methyltransferase G9a. Q96KQ7. G9a H3K9 monomethylation, AlphaScreen, 2 h. Potency, µM (doses to about 102 µM), without a hit: top-dose activity, negative = inhibition, most hits filed as inhibitors. 350,000 tested, 8.8% active; note: potency is the fitted concentration of half-maximal effect; % is set by controls: 0 for no effect and ±100 for the full control effect; nearly all actives have a fitted effect of over 75% in size
#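 Step 1: enzyme (final 20 nM) with compound, 15 min RT. Step 2: substrate peptide 500 nM and SAM 20 uM, 2 h RT. Step 3: anti-H3K9me1 antibody and AlphaScreen beads, 10 min, then plate read.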
# BAZ2B inh: inhibitors of human BAZ2B bromodomain; Q9UIF8; AlphaScreen BAZ2B-H3K14Ac peptide displacement; Potency, µM (titrated, usually from 114 µM), for inactives: at the top dose activity change, negative = inhibition, hits mostly inhibitors; 360,000 tested, 4.4% active; note: potency is the fitted concentration of half-maximal effect; % is set by controls: 0 for no effect and ±100 for the full control effect; nearly all actives have a fitted effect of over 60% in size
#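 Compounds, titrated to a top concentration of 110 uM, were incubated 30 min at room temperature with preformed BAZ2B/acetyl-K14 H3 peptide complex (50 nM each). Proximity signal was measured by AlphaScreen after 20 min with beads.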
# L3MBTL1 block: L3MBTL1 (human) inhibition; Q9Y468; AlphaScreen L3MBTL1–H3K9me1 peptide binding; Potency, µM (titrated, usually from 57.1 µM), for inactives: at the highest dose activity, negative = inhibition, usual class: inhibitors; 230,000 tested, 0.66% active; note: potency is the fitted concentration of half-maximal effect; % is set by controls: 0 for no effect and ±100 for the full control effect; nearly all actives have a fitted effect of over 60% in size
# Target sequence (Q9Y468 whole entry, looked up): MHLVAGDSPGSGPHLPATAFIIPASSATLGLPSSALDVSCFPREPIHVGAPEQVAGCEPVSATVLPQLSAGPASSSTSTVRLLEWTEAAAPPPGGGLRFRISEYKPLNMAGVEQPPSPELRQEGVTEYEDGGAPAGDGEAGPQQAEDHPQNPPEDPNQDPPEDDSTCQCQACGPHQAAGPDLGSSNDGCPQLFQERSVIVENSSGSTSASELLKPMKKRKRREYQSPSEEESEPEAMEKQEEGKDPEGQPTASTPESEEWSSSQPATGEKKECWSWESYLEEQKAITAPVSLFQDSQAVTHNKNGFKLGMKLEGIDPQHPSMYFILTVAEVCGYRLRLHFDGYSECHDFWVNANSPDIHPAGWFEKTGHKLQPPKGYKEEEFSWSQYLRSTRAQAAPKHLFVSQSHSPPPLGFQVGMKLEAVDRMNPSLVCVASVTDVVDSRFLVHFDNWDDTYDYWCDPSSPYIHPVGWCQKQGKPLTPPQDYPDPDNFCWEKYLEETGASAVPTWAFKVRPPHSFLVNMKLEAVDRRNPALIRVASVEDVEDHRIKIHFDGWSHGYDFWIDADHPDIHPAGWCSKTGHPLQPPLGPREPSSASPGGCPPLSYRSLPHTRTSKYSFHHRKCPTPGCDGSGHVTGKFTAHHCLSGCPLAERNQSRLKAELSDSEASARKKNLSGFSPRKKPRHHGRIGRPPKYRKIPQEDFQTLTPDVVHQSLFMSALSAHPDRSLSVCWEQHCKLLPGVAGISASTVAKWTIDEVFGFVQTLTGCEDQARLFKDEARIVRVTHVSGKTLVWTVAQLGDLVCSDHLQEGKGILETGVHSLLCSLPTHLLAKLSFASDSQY
#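 Displacement of a biotinylated histone H3(1-15) peptide monomethylated at Lys9 (75 nM) from L3MBTL1 (50 nM) was measured by AlphaScreen after a 30 min room-temperature compound incubation; cefsulodin titration served as intraplate control.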
# * hit, by the source's call; ? = inconclusive; · = no result given; [ ] = remark or other dose. Compounds with a hit are over-represented: about 11% of the library has one in this group of screens. Unless noted, calls come from the whole dose curve; as a rule, active = well fitted inhibition curve with a large enough effect; inconclusive = small, poorly fitted or top-dose-only effect; inactive = no such curve, though single readings can be large or run the other way.
SMILES,JMJD2A Tudor inh,HP1b chromo inh,PI5P4K alpha inh,G9a block,BAZ2B inh,L3MBTL1 block
Cn1c(N)c(C(=O)COC(=O)c2cc(C(F)(F)F)nc3ccccc23)c(=O)n(Cc2ccccc2)c1=O,-29%,20%,15,?,-26%,1%
COc1ccc(N2CCN(S(=O)(=O)c3ccc4c(c3)C(C(C)C)C(=O)N4)CC2)cc1 (centres undefined),?,-9%,·,?,?,·
CCN1CCN(CC(=O)N2c3ccccc3Sc3ccccc32)CC1,-4%,22%,7,-24%,-6%,·
CC(=O)N1c2ccccc2C2(O)N=C(C)SC12 (centres undefined),5.6µM*,?,?,1.4µM*,?,-6%
COc1ccc(/C=C2\SC(=S)N(CC3CCCO3)C2=O)cc1 (centres undefined),?,?,18,·,8.9µM*,-3%
COc1ccccc1C(=O)CN1C(=O)NC2(CCCc3ccccc32)C1=O (centres undefined),-22%,-6%,1,·,·,0%
O=C(NCC1CCCO1)C(=O)N/N=C/c1ccc(OCc2ccccc2Cl)cc1 (centres undefined),45µM*,3%,2,·,·,·
Cc1ccnc(Sc2ccc([N+](=O)[O-])cc2[N+](=O)[O-])n1,-36%,-11%,·,-45%[59 µM],?,·
CC(NC(=O)CN1CCc2ccccc21)c1ccccc1 (centres undefined),-29%,6%,-13,25µM*,-25%,2%
COc1cc(C(=O)Nc2ccccc2OCc2cc(=O)n3c(C)csc3n2)cc(OC)c1OC,-2%,23%,·,5%[59 µM],1%,·
CCn1c(=O)n(CC)c2cc(N3CCCC3)c(NC(=O)Nc3cc(C)cc(C)c3)cc21,-10%,43%,·,3%[59 µM],-5%,·
O=C(CNCc1cccs1)Nc1ccc(N2CCCCCC2)cc1,22µM*,25µM*,-8,8.9µM*,22µM*,-19%
O=C(NCCO)c1ccc2nc(-c3ccco3)c(-c3ccco3)nc2c1,22µM*,45µM*,-16,1.4µM*,?,·
O=C(CSc1ccc2ccccc2c1)NCCc1ccc(O)c(O)c1,7.9µM*,79µM*,-25,2.5µM*,·,-28%
COc1ccc(-n2c(=O)c3c(c4cc(OC)ccc4n3C)n(C)c2=O)cc1,-7%,32%,·,-2%[59 µM],-2%,·
O=C1CN(C(=O)CSc2nc3ccccc3c(=O)n2Cc2ccc(F)cc2)c2ccccc2N1,-17%,23%,-11,-23%[59 µM],-33%,-16%
COc1ccc(/C=N/c2oc(C)c(C)c2C#N)c(OC)c1,12%,32%,0,50µM*,-8%,-8%
Clc1ccccc1-c1cc(NCc2ccccc2)ncn1,·,·,·,-1%[0.501 µM],·,·
COc1cc2c(cc1OC)CN(Cc1cccs1)CC2,3.2µM*,?,·,?,-39%,6%
Cc1ccc(-c2ccc(=O)n(CC(=O)NCCc3ccc(Cl)cc3)n2)cc1,89µM*,3%,·,-7%[59 µM],2%,·
O=C(Cc1cccs1)NC1CC(=O)N(c2cccc(F)c2)C1 (centres undefined),-3%,25%,·,5%[59 µM],0%,·
CCC(=O)N1CCc2cc(Br)cc(S(=O)(=O)N3CCN(c4ccc(C(C)=O)cc4)CC3)c21,-7%,16%,·,12%[59 µM],3%,·
S=c1[nH]nc(Cc2noc3ccccc23)n1-c1ccc(Cl)cc1,?,0%,-10,1.4µM*,-13%,-11%
COc1ccc(CC(C)N2CCN(Cc3ccccc3)CC2)c(OC)c1 (centres undefined),?,28%,·,-51%[59 µM],-32%,-5%
COc1cc(/C=N/N2CCCCC2)cc(OC)c1O,-26%,-5%,-4,22µM*,-34%,·
SMILES,JMJD2A Tudor inh,HP1b chromo inh,PI5P4K alpha inh,G9a block,BAZ2B inh,L3MBTL1 block
COc1cc(C(=O)/C=C/c2cccnc2)ccc1O,-3%,-6%,-19,-44%,-36%,·
COc1ccc(NC(=O)N2c3ccccc3C(C)=CC2(C)C)cc1,-24%[57.1 µM],-16%,0,?,-32%,-5%
CCOc1ccccc1CNC(=O)c1cc2c(=O)n(Cc3ccco3)ccc2nc1C,-12%,56%,·,-4%[59 µM],-18%,·
N#Cc1c(C(F)(F)F)cc(-c2cccs2)nc1SCc1ccccc1F,18%,36%,·,15%[59 µM],13%,·
CN(Cc1cccc(F)c1)CC(O)COCc1ccccc1Cl (centres undefined),22µM*,?,-4,56µM*,·,·
CN(C)C(=N)c1n[nH]nc1SCc1ccccc1,-17%,11%,-9,-44%[59 µM],79µM*,0%
O=C(NNS(=O)(=O)c1ccc2ccccc2c1)c1cc(-c2ccccn2)nc2ccccc12,-33%,-10%,-4,79µM*,9%,-1%
CC(NC(=O)CCCCCN1C(=O)c2ccccc2C1=O)c1ccc2c(c1)CCCC2 (centres undefined),-35%,10%,·,8.9µM*,5%,5%
Cc1ccc(N=Nc2c(N)nn3c(N)c(C#N)c(C)nc23)cc1,56µM*,66%,?,-39%,-39%,1%
O=C(c1ccco1)[C@@H]1[C@@H]2C(=O)N(c3ccc(F)cc3)C(=O)[C@@H]2[C@H]2C=Cc3ccccc3N21,?,-26%,-24,6.3µM*,-37%,-13%
Oc1ccc(-c2csc(Nc3ccccn3)n2)cc1O,56µM*,14µM*,?,11µM*,40µM*,?
Oc1c(CN2CCN(c3ccccc3)CC2)cc(Br)c2cccnc12,-36%,40%,-2,-9%[59 µM],?,·
CC(=O)COC(=O)c1ccc2noc(-c3ccccc3)c2c1,-32%,8%,?,-5%,50µM*,·
O=C1NC(c2ccccn2)Nc2sc3c(c21)CCC3 (centres undefined),?,11%,-11,22µM*,?,-2%
Cc1nn(-c2ccccc2)c(N)c1N=Nc1ccc2ccccc2c1,40µM*,?,30,40µM*,13µM*,-28%
COC(=O)CSc1ncc2c(n1)-c1ccccc1N(Cc1cccc(F)c1)S2(=O)=O,-19%,1%,·,5%[59 µM],-14%,·
CCN(CC)C(=O)CSc1nc2c(sc(=S)n2-c2ccccc2)c(=O)n1-c1ccc(OC)cc1OC,?,?,?,2µM*,-16%,·
CC(OC(=O)c1ccc2c(c1)NC(=O)CS2)C(=O)c1ccc(F)cc1 (centres undefined),-14%,5%[57 µM],1,·,·,-1%
O=S(=O)(NCCc1csc2nc(-c3ccccc3)nn12)c1ccc(Oc2ccccc2)cc1,-21%,2%,·,9%[59 µM],-14%,·
CC1(C)CC(=O)c2cc(-c3nc(-c4ccc(F)cc4)cs3)c(=O)[nH]c2C1,?,34%,·,1.3µM*,71µM*,·
